In PubChem BioAssay (Tox21):
Results filed as inconclusive are left out. Activity calls are given as the source filed them. Unless noted, calls follow the shape of the dose curve; as a rule, active = well fitted curve in the direction sought with a large enough effect in the repeat runs; inconclusive = weak or mixed curves; inactive = no such curve, though single readings can be large; an effect the other way counts as inactive or inconclusive.

Key:
[1] = qHTS assay for small molecule agonists of the p53 signaling pathway (AID 651631; calls by dose curve; also: nearly all actives have a fitted effect of over 15% in size)
Outline: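 Fluorescence intensity from cleaved LiveBLAzer B/G substrate (2 h, room temperature) served as the signal. Beforehand, HCT-116 reporter cells bearing p53 response elements were treated 16 h at 37 °C with DMSO-dissolved compounds.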

[2] = qHTS assay for small molecule agonists of the p53 signaling pathway - cell viability (AID 651633; calls by dose curve;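 also: p53RE-bla HCT reporter cells with a stable beta-lactamase p53 reporter; series mostly up to about 83 µM; nearly all actives have a fitted effect of over 30% in size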)
Outline: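 Viability counter-read: CellTiter-Glo luminescence (30 min, room temperature) in the same p53RE-bla plates. These plates had been exposed to compounds for 16 h at 37 C.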

[3] = qHTS assay for small molecules that induce genotoxicity in human embryonic kidney cells expressing luciferase-tagged ATAD5 - cell viability (AID 651634; calls by dose curve; also: nearly all actives have a fitted effect of over 25% in size)
Outline: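 Quantitative high-throughput format. HEK293T cells expressing ATAD5 fused to luciferase were plated at 2,000 cells/well and treated 15.5 hr with compound versus DMSO. Viability was determined by fluorescent live-cell protease substrate, 30 min at 37C.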

[4] = qHTS assay for small molecule disruptors of the mitochondrial membrane potential - cell viability (AID 720634; calls by dose curve;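 also: human HepG2 liver cancer cells; series mostly up to about 83 µM; nearly all actives have a fitted effect of over 20% in size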)
Outline: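 Same-well counter-screen: following the MMP dye addition, CellTiter-Glo was added to 1 hr compound-treated HepG2 cells and luminescence read after 30 min at room temperature.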

[5] = qHTS assay for small molecule disruptors of the mitochondrial membrane potential (AID 720635); also: potency is read from the fitted curve at half-maximal effect
Outline: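 Mitochondrial membrane potential tracked with Mito-MPS dye, red aggregates (ex 540/em 590 nm) against green monomers (ex 490/em 535 nm). Compound treatment 1 hr at 37C, dye 30 min in HepG2.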

[6] = qHTS assay to test for compound auto fluorescence at 590 nm (red) in HepG2 cells (AID 720674)
Outline: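 We screened compounds on adherent HepG2 cells, incubating them for an hour at 37 C in 5% CO2 before reading emission at 590 nm under 540 nm excitation; values reflect equivalence to Rose Bengal sodium fluorescence.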

[7] = qHTS assay to test for compound auto fluorescence at 535 nm (green) in HepG2 cells (AID 720675)
[8] = qHTS assay to test for compound auto fluorescence at 460 nm (blue) in HEK293 cells (AID 720678)
Outline: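 Triamterene serves as the blue fluorophore standard. Compound signal at 405/460 nm is read in HEK293 wells (2,000 cells, 10% dialyzed FBS) after overnight treatment at 37C.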

[9] = qHTS assay to test for compound auto fluorescence at 590 nm (red) in HEK293 cells (AID 720679)
Outline: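 We plated HEK293 cells in 10% dialyzed FBS medium, let them adhere for 4-5 hr, then added 23 nL compound. Overnight at 37C and 5% CO2 preceded fluorescence measurement at 540/590nm.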

[10] = qHTS assay to test for compound auto fluorescence at 535 nm (green) in HEK293 cells (AID 720680)
[11] = qHTS assay to test for compound auto fluorescence at 460 nm (blue) in HEK293 cell free culture (AID 720681)
Outline: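 Blue fluorescence (Ex 405/Em 460 nm, triamterene-equivalent) was read immediately after pin transfer of compound or DMSO into medium (DMEM, 10% FBS) without cells.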

[12] = qHTS assay to test for compound auto fluorescence at 535 nm (green) in HEK293 cell free culture (AID 720682)
Outline: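 Intrinsic compound fluorescence is measured in culture medium containing 10% FBS, with excitation at 485 nm and detection at 535 nm, referenced to fluorescein.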

[13] = qHTS assay to test for compound auto fluorescence at 590 nm (red) in HEK293 cell free culture (AID 720683)
Outline: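 Red-channel autofluorescence of compounds in culture medium (DMEM, 10% FBS), no cells, measured at 540/590 nm. Rose Bengal sodium is the reference fluorophore for equivalence.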

[14] = qHTS assay to test for compound auto fluorescence at 590 nm (red) in HepG2 cell free culture (AID 720684)
Outline: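 Cell-free; medium MEM + 10% FBS; compound or DMSO added by pintool; read Ex 540/Em 590 nm; Rose Bengal sodium as red reference fluorophore.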

[15] = qHTS assay to test for compound auto fluorescence at 460 nm (blue) in HepG2 cell free culture (AID 720685)
Outline: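 Cell-free plates of MEM plus 10% FBS received 23 nL compound or DMSO vehicle; blue-channel (405/460 nm) intensity scored against triamterene as reference fluorophore.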

[16] = qHTS assay to test for compound auto fluorescence at 535 nm (green) in HepG2 cell free culture (AID 720686)
[17] = qHTS assay to test for compound auto fluorescence at 460 nm (blue) in HepG2 cells (AID 720687)
Outline: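 Blue-channel autofluorescence (Ex/Em 405/460 nm, triamterene-equivalent) was measured after 1 hr compound exposure at 37 C, 5% CO2. Cells were HepG2, plated overnight at 37 C in MEM plus 10% FBS.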

[18] = target: Glucocorticoid receptor (Homo sapiens) (UniProt P04150); test: qHTS assay to identify small molecule agonists of the glucocorticoid receptor (GR) signaling pathway (AID 720691; active = well fitted activation curve with a large enough effect in the signal ratio in the repeat runs, not every such curve was filed as active; the % refers to the signal ratio)
Chain of Glucocorticoid receptor (Homo sapiens) (P04150 whole entry, looked up): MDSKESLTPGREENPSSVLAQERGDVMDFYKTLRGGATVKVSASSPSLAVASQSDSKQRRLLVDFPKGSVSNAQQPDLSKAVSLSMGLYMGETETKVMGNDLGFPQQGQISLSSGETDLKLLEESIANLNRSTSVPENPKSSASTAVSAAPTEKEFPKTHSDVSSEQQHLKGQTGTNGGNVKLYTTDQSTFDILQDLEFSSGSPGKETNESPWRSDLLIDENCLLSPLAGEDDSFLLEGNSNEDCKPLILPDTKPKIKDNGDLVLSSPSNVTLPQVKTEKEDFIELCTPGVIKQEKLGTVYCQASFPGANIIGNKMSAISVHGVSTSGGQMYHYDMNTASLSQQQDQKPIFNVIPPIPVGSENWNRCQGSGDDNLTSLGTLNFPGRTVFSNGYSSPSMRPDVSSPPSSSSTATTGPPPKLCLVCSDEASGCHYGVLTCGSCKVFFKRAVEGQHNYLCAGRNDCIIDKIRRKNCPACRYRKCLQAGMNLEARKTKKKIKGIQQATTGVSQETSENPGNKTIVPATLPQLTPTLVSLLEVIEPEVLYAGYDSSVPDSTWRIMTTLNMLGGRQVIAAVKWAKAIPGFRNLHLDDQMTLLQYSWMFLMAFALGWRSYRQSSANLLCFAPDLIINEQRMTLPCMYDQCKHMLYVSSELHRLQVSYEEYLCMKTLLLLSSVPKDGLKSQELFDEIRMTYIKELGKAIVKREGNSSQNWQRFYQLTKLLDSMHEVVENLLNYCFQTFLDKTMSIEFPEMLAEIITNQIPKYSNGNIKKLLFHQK
Outline: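 A HeLa cervical cancer line expressing GR and a glucocorticoid response element-driven beta-lactamase gene is treated with compounds for 18 h; LiveBLAzer B/G FRET substrate is then applied and fluorescence read.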

[19] = target: Glucocorticoid receptor (Homo sapiens) (UniProt P04150); test: qHTS assay to identify small molecule antagonists of the glucocorticoid receptor (GR) signaling pathway (AID 720692; active = well fitted inhibition curve with a large enough effect in the signal ratio in the repeat runs, not every such curve was filed as active; the % refers to the signal ratio)
Outline: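 GRE-bla HeLa line, dex-stimulated (5 nM final). Compound exposure 18 h, 37 C. Beta-lactamase FRET read after 2 h RT substrate.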

[20] = qHTS assay for small molecules that induce genotoxicity in human embryonic kidney cells expressing luciferase-tagged ATAD5 (AID 651632); also: nearly all actives have a fitted effect of over 15% in size
Outline: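 Test compounds were delivered by pin tool onto HEK293T reporter cells (2,000/well) expressing ATAD5 fused to luciferase. After 16 hr at 37C, 5% CO2, Amplite was added for 30 min at room temperature and luminescence was measured.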

Measured: Potency

COc1ccc(OC)cc1
not listed: [20]
inactive: all other assays above

CCOC(=O)c1ccc(N)cc1
inactive: all assays above

C=CCCCCCCCCC(=O)O
not listed: [5] | [9] | [17]
inactive: all other assays above

CC(=O)CC(C)(C)O
not listed: [9] | [20]
inactive: all other assays above

OCc1cccc(Oc2ccccc2)c1
active: [5] 54.5 µM
not listed: [7] | [9] | [17] | [18] | [19]
inactive: all other assays above

CCOCCOCCOCCO
not listed: [9] | [18] | [19] | [20]
inactive: all other assays above

NCCNCCN
not listed: [4] | [5] | [7] | [9] | [17] | [18] | [19]
inactive: all other assays above

N#Cc1ccccc1
not listed: [20]
inactive: all other assays above

NC(=S)NNC(N)=S
not listed: [9] | [17] | [20]
inactive: all other assays above

O=C1CCCC1
not listed: [7] | [17]
inactive: all other assays above

CN1C(=O)CC[C@H]1c1cccnc1
not listed: [18] | [19]
inactive: all other assays above

CC(CCO)CC(C)(C)C (configuration not stated)
not listed: [9]
inactive: all other assays above

COCCOC(=O)c1ccccc1C(=O)OCCOC
not listed: [9]
inactive: all other assays above

CNC(=S)N(C)C
not listed: [17]
inactive: all other assays above

NCCCCCCN
not listed: [18] | [19] | [20]
inactive: all other assays above

C[Si]1(C)O[Si](C)(C)O[Si](C)(C)O[Si](C)(C)O1
not listed: [17] | [18] | [19]
inactive: all other assays above

O=C(O)CCCCCCCCC(=O)O
not listed: [9] | [17] | [18] | [19]
inactive: all other assays above
